Results as given in PubChem BioAssay AID1159580 (chemical genetic matrix, 2015).
The campaign covered roughly 5,500 compounds. About 2,000 (36%) were called active. Not shown: some 18% with an inconclusive outcome. Rule as the data show it: active = normalized growth mostly below about 0.91 (no sharp cut-off); inconclusive = no clear call, values can overlap the other calls; inactive = mostly above about 0.92. Some of the results follow.

Experiment: chemical genetic growth profiling, strain panel (AID 1159580);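 also: tested at 20 µM; growth read once vehicle control cultures reached saturation at 30 °C; 1 = growth at the plate median or of vehicle wells; lower values mean less growth of the strain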
Details: S. cerevisiae deletion strains, growth OD
[1] = locus YHR030C, strain SLT2, stronger effect = lower value
[2] = locus YHR079C, strain IRE1, stronger effect = lower value
[3] = locus YJL095W, strain BCK1, stronger effect = lower value
[4] = locus YJR066W, strain TOR1, stronger effect = lower value
[5] = locus YLR113W, strain HOG1, stronger effect = lower value
[6] = locus YNL183C, strain NPR1, stronger effect = lower value
[7] = locus YOR231W, strain MKK1, stronger effect = lower value
[8] = locus YPL256C, strain CLN2, stronger effect = lower value

Measured: normalized growth

CSc1ccc(C(=O)c2[nH]c(=O)[nH]c2C)cc1
inactive: locus YAL013W, strain DEP1, stronger effect = lower value 0.943 | locus YAL040C, strain CLN3, stronger effect = lower value 1.06 | locus YCL061C, strain MRC1 (second series), stronger effect = lower value 0.991 | locus YDR363W, strain ESC2, stronger effect = lower value 0.934 | locus YER002W, strain NOP16, stronger effect = lower value 0.978 | locus YGR078C, strain PAC10, stronger effect = lower value 1 | locus YMR307W, strain GAS1, stronger effect = lower value 1.01 | locus YNL128W, strain TEP1, stronger effect = lower value 0.981 | locus YNL175C, strain NOP13, stronger effect = lower value 0.985 | locus YNL197C, strain WHI3, stronger effect = lower value 0.994 | locus YNL224C, strain SQS1, stronger effect = lower value 0.994 | locus YOR083W, strain WHI5 (second series), stronger effect = lower value 0.96

CC[C@@H]1OC(=O)C[C@@H](O)[C@H](C)[C@@H](O[C@@H]2O[C@H](C)[C@@H](O)[C@H](N(C)C)[C@H]2O)[C@@H](CCN2C[C@H](C)C[C@H](C)C2)C[C@@H](C)C(=O)/C=C/C(C)=C\[C@@H]1CO[C@@H]1O[C@H](C)[C@@H](O)[C@@H](OC)[C@H]1OC
inactive: locus YAL021C, strain ccr4, stronger effect = lower value 1 | locus YAL026C, strain drs2, stronger effect = lower value 0.994 | locus YAL030W, strain snc1, stronger effect = lower value 0.996 | locus YBL061C, strain skt5, stronger effect = lower value 0.99 | locus YBR009C, strain hhf1, stronger effect = lower value 1 | locus YBR023C, strain chs3, stronger effect = lower value 0.997 | locus YBR171W, strain sec66, stronger effect = lower value 1.01 | locus YBR231C, strain swc5, stronger effect = lower value 0.986 | locus YBR279W, strain paf1, stronger effect = lower value 0.982 | locus YCL011C, strain gbp2, stronger effect = lower value 0.971 | locus YCL016C, strain dcc1, stronger effect = lower value 0.967 | locus YCL069W, strain vba3, stronger effect = lower value 1.02 | locus YCR088W, strain abp1, stronger effect = lower value 1.01 | locus YDL005C, strain med2, stronger effect = lower value 0.994 | locus YDL040C, strain nat1, stronger effect = lower value 0.996 | locus YDR001C, strain nth1, stronger effect = lower value 1.01 | locus YDR069C, strain doa4, stronger effect = lower value 0.992 | locus YDR137W, strain rgp1, stronger effect = lower value 1 | locus YDR159W, strain sac3, stronger effect = lower value 0.931 | locus YDR195W, strain ref2 0.972 | locus YDR297W, strain sur2, stronger effect = lower value 1.01 | locus YDR334W, strain swr1, stronger effect = lower value 0.995 | locus YDR335W, strain msn5, stronger effect = lower value 1.01 | locus YDR392W, strain spt3, stronger effect = lower value 0.887 | locus YEL003W, strain gim4, stronger effect = lower value 1.01 | locus YEL037C, strain rad23, stronger effect = lower value 1.01 | locus YEL061C, strain CIN8 (second series), stronger effect = lower value 1.01 | locus YER015W, strain faa2, stronger effect = lower value 1 | locus YER016W, strain bim1, stronger effect = lower value 0.993 | locus YER111C, strain swi4, stronger effect = lower value 1 | locus YER155C, strain BEM2 (second series), stronger effect = lower value 1 | locus YFR010W, strain ubp6, stronger effect = lower value 1 | locus YGL167C, strain pmr1, stronger effect = lower value 1 | locus YGL173C, strain kem1, stronger effect = lower value 0.981 | locus YGL227W, strain vid30, stronger effect = lower value 0.987 | locus YGL240W, strain doc1, stronger effect = lower value 0.975 | locus YGL253W, strain hxk2, stronger effect = lower value 1.01 | locus YHR013C, strain ard1, stronger effect = lower value 0.955 | locus YHR027C, strain rpn1, stronger effect = lower value 1 | [1] 0.978 | [2] 0.971 | locus YHR142W, strain chs7, stronger effect = lower value 0.983 | locus YJL092W, strain hpr5, stronger effect = lower value 1.01 | locus YJL095W, strain BCK1 (second series), stronger effect = lower value 0.996 | [3] 0.974 | locus YJL115W, strain asf1, stronger effect = lower value 1.01 | locus YJL129C, strain trk1, stronger effect = lower value 1 | locus YJL154C, strain vps35, stronger effect = lower value 1.02 | locus YJL164C, strain tpk1, stronger effect = lower value 1.03 | locus YJL166W, strain qcr8, stronger effect = lower value 1.02 | [4] 0.939 | locus YKL160W, strain elf1, stronger effect = lower value 0.974 | locus YKR026C, strain gcn3, stronger effect = lower value 0.997 | locus YKR091W, strain srl3, stronger effect = lower value 1 | locus YLL001W, strain dnm1, stronger effect = lower value 1 | locus YLL026W, stronger effect = lower value 0.993 | locus YLL041C, strain sdh2, stronger effect = lower value 1.01 | locus YLR027C, strain aat2, stronger effect = lower value 0.994 | [5] 1 | locus YLR221C, strain rsa3, stronger effect = lower value 0.99 | locus YLR258W, strain gsy2, stronger effect = lower value 0.992 | locus YLR262C, strain YPT6 (second series), stronger effect = lower value 1.03 | locus YLR320W, strain mms22, stronger effect = lower value 0.981 | locus YLR342W, strain FKS1, stronger effect = lower value 0.984 | locus YLR357W, strain rsc2, stronger effect = lower value 0.987 | locus YLR370C, strain arc18, stronger effect = lower value 0.99 | locus YLR384C, strain iki3, stronger effect = lower value 0.981 | locus YML120C, strain ndi1, stronger effect = lower value 1.01 | locus YMR058W, strain fet3, stronger effect = lower value 1 | locus YMR125W, strain sto1, stronger effect = lower value 0.996 | locus YMR129W, stronger effect = lower value 1 | locus YMR205C, strain PFK2, stronger effect = lower value 1.01 | locus YMR231W, strain pep5, stronger effect = lower value 1 | locus YNL071W, strain lat1, stronger effect = lower value 1.02 | [6] 0.955 | locus YNL209W, strain ssb2, stronger effect = lower value 1 | locus YNL248C, strain rpa49, stronger effect = lower value 1 | locus YNL322C, strain KRE1 (second series), stronger effect = lower value 0.997 | locus YNR049C, strain mso1, stronger effect = lower value 1 | locus YOR001W, strain rrp6, stronger effect = lower value 0.994 | locus YOR070C, strain gyp1, stronger effect = lower value 0.999 | locus YOR080W, strain dia2, stronger effect = lower value 1.01 | locus YOR083W, strain WHI5, stronger effect = lower value 0.943 | locus YOR106W, strain vam3, stronger effect = lower value 1.01 | [7] 0.976 | locus YOR265W, strain rbl2, stronger effect = lower value 1 | locus YOR270C, strain vph1, stronger effect = lower value 0.976 | locus YOR290C, strain snf2, stronger effect = lower value 0.978 | locus YPL051W, strain arl3, stronger effect = lower value 0.998 | locus YPL078C, strain atp4, stronger effect = lower value 0.991 | locus YPL106C, strain sse1, stronger effect = lower value 0.963 | locus YPL240C, strain hsp82, stronger effect = lower value 1 | [8] 0.952

Cc1noc(C)c1S(=O)(=O)Nc1csc(C(F)(F)F)c1-c1ccccc1
inactive: locus YAR019C, strain CDC15, stronger effect = lower value 0.976 | locus YBL105C, strain PKC1, stronger effect = lower value 0.982 | locus YBR135W, strain CKS1, stronger effect = lower value 0.983 | locus YBR136W, strain MEC1, stronger effect = lower value 0.978 | locus YBR160W, strain CDC28, stronger effect = lower value 0.982 | locus YDL017W, strain CDC7, stronger effect = lower value 0.979 | locus YDL028C, strain MPS1, stronger effect = lower value 0.973 | locus YDL101C, strain DUN1, stronger effect = lower value 0.97 | locus YDL108W, strain KIN28, stronger effect = lower value 0.985 | locus YDL132W, strain cdc53, stronger effect = lower value 0.977 | locus YDL214C, strain PRR2, stronger effect = lower value 0.997 | locus YDR052C, strain DBF4, stronger effect = lower value 0.979 | locus YDR054C, strain cdc34, stronger effect = lower value 0.973 | locus YDR226W, strain ADK1, stronger effect = lower value 0.979 | locus YDR477W, strain SNF1, stronger effect = lower value 1.04 | locus YER123W, strain YCK3, stronger effect = lower value 1.05 | locus YER133W, strain GLC7, stronger effect = lower value 1.02 | locus YFL009W, strain cdc4, stronger effect = lower value 0.969 | locus YFL029C, strain CAK1, stronger effect = lower value 0.979 | locus YFR003C, strain YPI1, stronger effect = lower value 0.983 | locus YFR019W, strain FAB1, stronger effect = lower value 1.01 | locus YFR028C, strain CDC14, stronger effect = lower value 0.97 | locus YGR040W, strain KSS1, stronger effect = lower value 1.04 | locus YGR052W, strain FMP48, stronger effect = lower value 1.12 | locus YGR092W, strain DBF2, stronger effect = lower value 1.02 | [1] 1.09 | [2] 1.06 | locus YHR082C, strain KSP1, stronger effect = lower value 1.08 | locus YHR205W, strain SCH9, stronger effect = lower value 1 | locus YIL147C, strain SLN1, stronger effect = lower value 0.975 | [3] 1.07 | locus YJL128C, strain PBS2, stronger effect = lower value 0.957 | locus YJL157C, strain FAR1, stronger effect = lower value 1.01 | locus YJR016C, strain ILV3, stronger effect = lower value 0.982 | locus YJR066W, strain TOR1 (second series), stronger effect = lower value 1.04 | [4] 1.07 | locus YKL048C, strain ELM1, stronger effect = lower value 0.973 | locus YKL067W, strain YNK1, stronger effect = lower value 1 | locus YKL101W, strain HSL1, stronger effect = lower value 0.978 | locus YKL193C, strain SDS22, stronger effect = lower value 0.976 | locus YKL203C, strain TOR2, stronger effect = lower value 1.08 | [5] 1.04 | locus YLR133W, strain CKI1, stronger effect = lower value 1.01 | locus YLR403W, strain SFP1, stronger effect = lower value 1.05 | locus YML070W, strain DAK1, stronger effect = lower value 1.04 | locus YMR001C, strain CDC5, stronger effect = lower value 0.971 | locus YMR205C, strain PFK2 (second series), stronger effect = lower value 0.995 | locus YMR277W, strain FCP1, stronger effect = lower value 0.98 | locus YNL006W, strain LST8, stronger effect = lower value 0.98 | locus YNL020C, strain ARK1, stronger effect = lower value 0.993 | locus YNL161W, strain CBK1, stronger effect = lower value 0.972 | [6] 1.06 | locus YNL207W, strain RIO2, stronger effect = lower value 0.978 | locus YNL222W, strain SSU72, stronger effect = lower value 0.98 | locus YNL307C, strain MCK1 (second series), stronger effect = lower value 1 | locus YOL078W, strain AVO1, stronger effect = lower value 0.978 | locus YOL136C, strain PFK27, stronger effect = lower value 1.02 | locus YOR061W, strain CKA2, stronger effect = lower value 0.985 | locus YOR119C, strain RIO1, stronger effect = lower value 1.02 | [7] 1.05 | locus YOR329C, strain SCD5, stronger effect = lower value 0.975 | locus YPL031C, strain PHO85, stronger effect = lower value 1.03 | locus YPL153C, strain RAD53, stronger effect = lower value 1.04 | locus YPL204W, strain HRR25, stronger effect = lower value 1.04 | locus YPL209C, strain IPL1, stronger effect = lower value 0.975 | [8] 1.01 | locus YPR025C, strain CCL1, stronger effect = lower value 0.98 | locus YPR106W, strain ISR1, stronger effect = lower value 0.981 | locus YPR111W, strain DBF20, stronger effect = lower value 0.97 | strain NNK1, stronger effect = lower value 0.964 | strain TSCII, stronger effect = lower value 0.983
